A selection: hits, their analogues and other compounds. The true share with any hit is near 2.2%.
KLF5 inhibitor = inhibitors of KLF5 expression; DLD-1 KLF5 promoter-luciferase reporter, luminescence; inhibition, % at 5 µM; hit rate 0.23% among 290,000; AID 1700;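 active = inhibition above a per-plate limit of that plate's mean compound inhibition plus 3 SD, cut at about 60% in these data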;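 note: higher means less KLF5 promoter-driven luciferase light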
BaF3 tox = parental Ba/F3 viability inhibition as JAK2V617F counter-screen. CellTiter-Glo ATP luminescence. inhibition, % at 5.6 µM. hit rate 1.1% among 220,000. AID 1486;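 active = inhibition above a per-campaign cutoff, the mean inhibition of all tested compounds plus 3 SD, cut at about 27% in these data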
APP transl inh = APP translation inhibition; inhibition, % at 2 µM; hit rate 0.82% among 190,000; SH-SY5Y APP 5'UTR-luciferase reporter, luminescence;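 active = inhibition above a set limit, derived from the sample mean plus 3 SD, cut at about 45% in these data; inconclusive = one replicate passes the limit while the other fails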
aSyn UTR inh = MLPCN primary screen, SNCA 5' untranslated region; alpha-synuclein 5'UTR reporter, inhibitor activity; inhibition, % (tested at 7.5 µM); hit rate 0.82% among 300,000; in the data active = inhibition above about 60%; inconclusive = no clear call, values can overlap the other calls;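 note: H4 neuroglioblastoma cells stably carrying SNCA 5'UTR luciferase fusion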
Ba/F3 V617F tox = reduce viability of Ba/F3 cells dependent on JAK2V617F. hit rate 1.1% among 220,000. Ba/F3 EpoR-JAK2V617F viability, ATP luminescence. inhibition, % at 5.6 µM;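 active = inhibition above the campaign mean plus 3 SD over all tested compounds, cut at about 24% in these data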;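 note: cytokine-independent growth of Ba/F3 cells driven by EpoR plus mutant JAK2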
IEC-6 tox-1 = kills IEC-6 intestinal cells in KLF5 counter-screen. IEC-6 cytotoxicity, luminescence viability. inhibition, % at 5 µM. hit rate 0.78% among 290,000. AID 1825
BaF3 tox 2 = reduces parental Ba/F3 viability, JAK2V617F counter-screen | inhibition, % at 5.6 µM | CellTiter-Glo luminescence; cells kept alive by added IL-3 | hit rate 31% among 580 | shares compounds with Ba/F3 V617F tox;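 active = cell growth inhibition above the hit limit set in the earlier mutant JAK2 cell screen, cut at about 27% in these data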
JAK2V617F conf = confirmation: loss of viability in JAK2V617F-dependent Ba/F3 cells; shares compounds with Ba/F3 V617F tox; Ba/F3 EpoR-JAK2V617F viability, CellTiter-Glo luminescence; inhibition, % at 5.6 µM; hit rate 66% among 580;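 active = mean inhibition above the hit cutoff derived in the earlier primary screen, cut at about 25% in these data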;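 note: higher means lower luminescence from reduced cell ATP and viability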
KLF5 confirm = KLF5 inhibition, confirmation assay; shares compounds with KLF5 inhibitor; DLD-1 KLF5 promoter firefly luciferase reporter, luminescence; inhibition, % at 4 µM; hit rate 79% among 610; AID 1834;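 active = inhibition above a set limit taken from the earlier primary screen, cut at about 63% in these data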
IEC-6 tox-2 = counter-screen for KLF5 inhibitors: cytotoxicity in rat IEC-6 cells | shares compounds with KLF5 inhibitor | IEC-6 rat intestinal cells, viability luminescence | inhibition, % at 4 µM | hit rate 56% among 610; in the data active = inhibition above about 23%;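 note: cells exposed to compounds for 48 hours before viability read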
IEC-6 tox confirm = confirmation of cytotoxic compounds in rat IEC-6 intestinal epithelial cells. shares compounds with IEC-6 tox-1. IEC-6 rat intestinal epithelial viability, luminescence. inhibition, % at 5 µM. hit rate 63% among 1,900
A number is an active result; 0 = inactive; ? = inconclusive; - = no result shown. Cut-off read from the data, not from the text of the source, unless noted: active = inhibition above about 22%; inactive = the rest.

SMILES	KLF5 inhibitor	BaF3 tox	APP transl inh	aSyn UTR inh	Ba/F3 V617F tox	IEC-6 tox-1	BaF3 tox 2	JAK2V617F conf	others
O=C(NNC(=O)c1ccc2c(=O)n3c(nc2c1)CCC3)c1cccc(Cl)c1	-	-	-	0	-	-	-	-
CCCCCN1C=CC(=C2C(=O)c3ccccc3C2=O)C=C1	95	0	54	113	24	0	34	45	KLF5 confirm=97;IEC-6 tox-2=0
CCOc1ccc(Nc2cc(C)nc(-n3nc(C)cc3C)n2)cc1	81.5	81.2	95.9	62.9	77.3	84.5	-	-	KLF5 confirm=81.1;IEC-6 tox-2=55.8;IEC-6 tox confirm=52.1
COc1cccc(C2=NN(C(=O)CCCC(=O)O)C(c3cccs3)C2)c1 (stereo unspecified)	0	0	-	0	0	0	-	-
Cc1cccc2c(C(=O)N3CCCCC3)cc(-c3ccccc3)nc12	0	-	-	0	-	0	-	-
CCN1C=CC(=C2C(=O)c3ccccc3C2=O)C=C1	87	0	70	96	0	0	-	-	KLF5 confirm=96;IEC-6 tox-2=0
CC(=O)OC[C@H]1O[C@@H](n2ncc(=O)[nH]c2=O)[C@H](OC(C)=O)[C@@H]1OC(C)=O	0	0	0	0	61	39	53	75	IEC-6 tox confirm=22
O=C(/C=C/c1ccccc1)Nc1ccc2c(c1)OCCO2	0	0	0	0	0	0	-	-
C/C(CC(=O)Nc1ccccn1)=N\NC(=O)c1cnccn1	0	0	-	0	0	0	-	-
Oc1ccccc1OCC(O)c1ccccc1 (stereo unspecified)	0	-	-	0	-	0	-	-
CCOC(=O)C1(CC2CC2)CCN(S(=O)(=O)/C=C/c2ccccc2)CC1	0	0	0	0	0	0	-	-
N#CC1=C(N)Oc2cc3ccccc3cc2C1c1cccnc1 (stereo unspecified)	0	0	0	0	30	47	31	48	IEC-6 tox confirm=44
N=c1c2c(-c3ccccc3)c(-c3ccccc3)n(Cc3ccccc3)c2ncn1CCO	76	0	78	?	27	0	0	0	KLF5 confirm=0;IEC-6 tox-2=22
C(=N\Nc1nc2ccccc2[nH]1)/c1ccccn1	86	0	0	112	31	0	0	36	KLF5 confirm=70;IEC-6 tox-2=46
Cc1cccnc1NC(=O)c1ccc(OCc2c(C)noc2C)cc1	0	-	-	0	-	0	-	-
Cc1cc(C)c2c(c1)/C(=N/NS(=O)(=O)c1ccccc1)CCC2	0	0	0	0	0	0	-	-
O=C(N/N=C/c1cc(Cl)ccc1O)c1cccnc1	79	-	-	0	-	60	-	-	KLF5 confirm=89;IEC-6 tox-2=0;IEC-6 tox confirm=29
O=C1C=C(Nc2ccc(O)cc2)C(=O)c2ccccc21	0	0	-	67.5	49.2	25.2	0	76.2	IEC-6 tox confirm=0
Cc1ccc(S(=O)(=O)NCC(=O)NCCc2c[nH]c3ccccc23)cc1C	0	-	-	0	-	0	-	-
O=C(c1ccc2c(c1)N(Cc1cccc(Cl)c1)C(=O)c1ccccc1S2(=O)=O)N1CCN(c2ccccn2)CC1	0	0	0	0	0	0	-	-
COc1ccc(CCNC(=O)C(NS(=O)(=O)c2ccc3c(c2)CCN3C(C)=O)C(C)C)cc1OC (stereo unspecified)	0	0	0	0	65	0	0	0
COC(=O)c1ccccc1NC(=O)c1nc(S(=O)(=O)Cc2ccccc2)ncc1Cl	0	-	-	0	-	0	-	-
COc1ccc(CS(=O)(=O)/C(Cl)=C(/Cl)C(=O)Nc2ccc(OC)nc2)cc1	0	0	84.0	0	31.8	87.7	99.3	99.1	IEC-6 tox confirm=29.2
COc1ccccc1NC(=O)c1cnc(Nc2ccccc2OC)c2ccccc12	72	83	94	101	85	69	-	-	KLF5 confirm=71;IEC-6 tox-2=47
CCOC(=O)c1[nH]c(C)c(C(=O)OCC)c1C	0	0	0	0	0	0	-	-
Cn1cc(C(=O)N/N=C/c2ccc3c(c2)OCO3)c2ccccc21	0	0	-	0	48	53	0	0	IEC-6 tox confirm=48
COc1ccc(C(=O)C(CCCCC(CN(C)C)C(=O)c2ccc(OC)cc2)CN(C)C)cc1 (stereo unspecified)	0	0	0	0	0	0	-	-
